Rows were chosen to be rich in hits. Some 0.77% of all compounds tested hit in one or more screens of this group.
RecA intein inh: blocks M. tuberculosis RecA intein splicing; P9WHJ3; cell-free RecA intein splicing, fluorescence; inhibition, % (no concentration beside the values); actives 0.75% (n = 290,000); in the data active = inhibition above about 30%;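 note: 0% = vehicle wells and 100% = reference inhibitor control wells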
Target sequence (P9WHJ3 whole entry, looked up): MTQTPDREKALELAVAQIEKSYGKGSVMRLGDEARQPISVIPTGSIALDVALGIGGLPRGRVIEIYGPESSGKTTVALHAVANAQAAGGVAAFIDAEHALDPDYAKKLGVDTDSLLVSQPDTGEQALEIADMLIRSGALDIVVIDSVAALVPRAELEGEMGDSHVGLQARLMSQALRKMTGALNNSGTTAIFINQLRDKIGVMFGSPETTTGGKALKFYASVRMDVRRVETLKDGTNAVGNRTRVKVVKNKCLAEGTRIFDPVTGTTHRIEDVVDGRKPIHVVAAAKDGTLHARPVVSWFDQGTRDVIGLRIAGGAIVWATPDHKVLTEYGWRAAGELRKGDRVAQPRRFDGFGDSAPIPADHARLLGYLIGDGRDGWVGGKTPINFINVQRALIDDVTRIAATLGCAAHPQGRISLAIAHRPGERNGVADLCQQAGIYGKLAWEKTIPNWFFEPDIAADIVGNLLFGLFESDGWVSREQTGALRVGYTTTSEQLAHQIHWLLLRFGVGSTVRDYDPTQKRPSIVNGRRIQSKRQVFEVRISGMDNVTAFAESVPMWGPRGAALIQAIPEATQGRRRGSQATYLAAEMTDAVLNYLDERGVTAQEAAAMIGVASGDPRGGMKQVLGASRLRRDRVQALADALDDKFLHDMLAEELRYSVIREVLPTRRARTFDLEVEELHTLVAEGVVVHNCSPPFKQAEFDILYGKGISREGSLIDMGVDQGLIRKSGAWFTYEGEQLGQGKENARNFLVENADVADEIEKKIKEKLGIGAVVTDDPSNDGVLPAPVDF
RmlCD inh 1536: M. tuberculosis RmlC/RmlD inhibition; inhibition, % at 3.6 µM; P9WH09+P9WH11; actives 0.03% (n = 160,000); RmlC+RmlD coupled enzyme assay, percent inhibition; primary screen in compound mixtures; in the data active = inhibition mostly above about 34%, no sharp cut-off
Starred values were filed as active, the others as inactive.

How did COc1ccc2nc(-c3ccco3)c(-c3ccco3)nc2c1 do in these assays?
RecA intein inh: -92.0; RmlCD inh 1536: -2.4

How did CC(=O)O[C@@H]1C[C@H]2C(C)(C)C(=O)C=C[C@]2(C)[C@H]2CC[C@@]3(C)[C@H](c4ccoc4)OC(=O)[C@H]4O[C@]43[C@@]21C do in these assays?
RecA intein inh: 42.3*

Results for COC(=O)Cc1c(C)c2cc(Cl)c(OC(=O)c3ccco3)cc2oc1=O ?
RecA intein inh: -179.0; RmlCD inh 1536: 21.2

How did Nc1ccccc1OCCOc1ccccc1N do in these assays?
RecA intein inh: -2.4

How did CSc1cccc(NC(=O)CSc2ncccc2C(=O)Oc2cccc([N+](=O)[O-])c2)c1 do in these assays?
RecA intein inh: 7.1

What do the screens show for `C=C1C(=O)O[C@H]2[C@H]1[C@H](OC(=O)CC(=O)O[C@@H]1C[C@@H](C)[C@@H]3C=CC(=O)[C@@]3(C)[C@H]3OC(=O)C(=C)[C@H]13)C[C@@H](C)[C@H]1C=CC(=O)[C@]12C`?
RecA intein inh: -4.3; RmlCD inh 1536: 4.3

Results for O=C(c1ccc(F)cc1)N1CCCC(C(=O)N2CCN(c3ccccc3)CC2)C1 (stereo not given) ?
RecA intein inh: 1.9; RmlCD inh 1536: -5.8

How did CCOc1ccc(C2C(C#N)=C(N)Oc3n[nH]c(C)c32)cc1OC(=O)C1CC1 (stereo not given) do in these assays?
RecA intein inh: 65.7*

What do the screens show for `C[C@H](NC(=O)C1CC(=O)N(c2ccc3c(c2)OCO3)C1)C(=O)NC1CCCCC1` (stereo not given in full)?
RecA intein inh: -1.3

Results for C=CCOc1ccccc1/C=c1\sc2nc(=O)c(C)nn2c1=O ?
RecA intein inh: -2.0; RmlCD inh 1536: 7.8

What do the screens show for `Cc1cccc(NC(=O)CSCC(=O)N(CCC(C)C)c2c(N)n(Cc3ccccc3)c(=O)[nH]c2=O)c1`?
RecA intein inh: 4.4

How did O=C(O)c1cccc(N/N=C(\N=Nc2ccccc2)c2ccccc2)c1 do in these assays?
RecA intein inh: 40.7*

Results for Cc1ccc(NC(=O)c2ccccc2)cc1 ?
RecA intein inh: 2.3

What do the screens show for `COc1ccc(CC(=O)c2ccccc2C(=O)O)cc1`?
RecA intein inh: -0.2

What do the screens show for `CCCCNC(=O)Cn1nc(Cc2ccncc2)c2ccccc2c1=O`?
RecA intein inh: 4.0

How did CC(C)c1ccc(C2C3CSCC=C3C(C#N)=C(N)C2(C#N)C#N)cc1 (stereo not given) do in these assays?
RecA intein inh: 36.4*

What do the screens show for `Nc1nn2c(-c3ccccc3)cc(=O)[nH]c2c1N=Nc1ccc(Br)cc1`?
RmlCD inh 1536: -6.5

Results for COc1cccc(/C=C/C(=O)c2ccc(NS(=O)(=O)c3ccc(C)cc3)cc2)c1 ?
RecA intein inh: 33.9*; RmlCD inh 1536: -2.6

What do the screens show for `Cc1ccc(-n2ncc3c2CCCC3NC(=O)CCc2cnn(C)c2)cc1C` (stereo not given)?
RecA intein inh: 2.7

Results for COc1ccc2cc3cc(C(=O)NCCCN4CCOCC4)oc3nc2c1 ?
RecA intein inh: -5.5; RmlCD inh 1536: 51.0*

How did CC(C)CC(=O)/C(=C\c1ccc(Cl)cc1Cl)n1cncn1 do in these assays?
RecA intein inh: 43.5*; RmlCD inh 1536: 7.2

What do the screens show for `CC(NC(=O)Cc1ccccc1)c1ccccc1` (stereo not given)?
RecA intein inh: 0.0

What do the screens show for `O=C(NNC1CC(=O)N(c2ccc(Cl)cc2)C1=O)c1ccco1` (stereo not given)?
RecA intein inh: 0.5; RmlCD inh 1536: 5.6

What do the screens show for `CCOC(=O)CSc1nc2sc3c(c2c(=O)n1C1CCCCC1)CCN(C)C3`?
RecA intein inh: 34.4*

How did CCOc1cc(C(c2c(O)nc(SC)[nH]c2=O)c2c(O)nc(SC)[nH]c2=O)ccc1O do in these assays?
RecA intein inh: -2.3

How did Cc1ccc(NC(=O)/C(=C\c2cccnc2)NC(=O)c2ccco2)cc1 do in these assays?
RecA intein inh: 0.2; RmlCD inh 1536: -12.9

What do the screens show for `Cc1cc(Br)ccc1NC(=O)CNC(=O)Cn1ncc(Cl)c(Cl)c1=O`?
RecA intein inh: 2.9

How did Cc1ccc(C(=O)Oc2ccc([N+](=O)[O-])cc2)cc1S(=O)(=O)N1CCCCCC1 do in these assays?
RecA intein inh: 30.2*

How did CC(=O)Oc1c(C(C)C)cc(N(C(C)=O)c2ccccc2)cc1C(C)C do in these assays?
RecA intein inh: 2.8

What do the screens show for `COc1ccc(/C=N/NC(=O)c2sc3nc(C)cc(C)c3c2N)cc1`?
RecA intein inh: -2.7; RmlCD inh 1536: -2.0

Results for COc1ccc(C)cc1NC(=O)NC1CCN(Cc2ccccc2)CC1 ?
RecA intein inh: -0.8; RmlCD inh 1536: 9.7

Results for O=C1C(=O)c2cccc3cccc1c23 ?
RecA intein inh: 24.5; RmlCD inh 1536: -4.2

What do the screens show for `CCOC(=O)c1cnc(Cc2ccccc2)[nH]c1=O`?
RecA intein inh: 2.3

What do the screens show for `CC1CCCCN1CC(=O)Nc1ccc2c(c1)OC(F)(F)O2` (stereo not given)?
RecA intein inh: -3.7

How did CC(Oc1ccc(Cl)cc1)C(=O)Nc1sccc1C(N)=O (stereo not given) do in these assays?
RecA intein inh: 3.4; RmlCD inh 1536: -8.8

Results for Cn1cnc([N+](=O)[O-])c1Sc1ccc(C(C)(C)C)cc1 ?
RecA intein inh: 31.3*

What do the screens show for `Cc1ccc(-n2nc(C)c(NC(=O)CCl)c2C)cc1C`?
RecA intein inh: 42.5*; RmlCD inh 1536: 11.2

What do the screens show for `COc1ccc(CC(=O)N/N=C(/C)CC(=O)N(C)c2ccccc2)cc1`?
RecA intein inh: 30.1*

What do the screens show for `Cc1ccc(S(=O)(=O)NCC(=O)N2CCC(C)CC2)cc1`?
RecA intein inh: 0.2; RmlCD inh 1536: 5.3

How did Cc1ccccc1Nc1nccc(N(C)C)c1C#N do in these assays?
RecA intein inh: -2.9; RmlCD inh 1536: 3.7

How did Cc1cc(Sc2nnc(/N=C/N(C)C)s2)c2ccccc2n1 do in these assays?
RecA intein inh: 36.4*; RmlCD inh 1536: -10.8

Results for CC(=O)NC(c1ccccc1)c1cccnc1 (stereo not given) ?
RecA intein inh: -1.7; RmlCD inh 1536: -5.1

How did COc1ccc(CN2CCNC(=O)C2CC(=O)N(C)Cc2ccncn2)c(OC)c1 (stereo not given) do in these assays?
RecA intein inh: 30.5*; RmlCD inh 1536: -3.8

How did Cc1c(Cl)cccc1NC(=O)CSCc1cc(=O)[nH][nH]1 do in these assays?
RecA intein inh: 85.3*; RmlCD inh 1536: -15.4

How did COc1ccc(N2C(=O)c3ccc(C(=O)Nc4ccccc4O)cc3C2=O)cc1 do in these assays?
RecA intein inh: -0.1

Results for CC(=O)c1coc2c1cc(O)c1ccccc12 ?
RecA intein inh: 3.8

Results for Cc1cc(C(=O)N2CCC(Cc3ccccc3)CC2)c(C)o1 ?
RecA intein inh: 4.9

What do the screens show for `COc1ccc(NC(=O)C2CCN(C(=O)Cc3ccccc3)CC2)cc1OC`?
RecA intein inh: -0.3; RmlCD inh 1536: 4.4

Results for COc1cccc(-c2cn(C[C@H]3CC[C@@H]([C@@H]4CC[C@H](Cn5cc(-c6cccc(OC)c6)nn5)O4)O3)nn2)c1 ?
RecA intein inh: -1.2

What do the screens show for `CCN(CC)c1c([N+](=O)[O-])c(=O)n(C)c2ccccc12`?
RecA intein inh: -1.9; RmlCD inh 1536: -8.4

Results for Cn1c(=O)c2c(nc(SCC(=O)N3CCOCC3)n2C)n(C)c1=O ?
RecA intein inh: -0.9

Results for CCNC(=O)c1cc2c(=O)n3cccc(C)c3nc2n(CCc2ccccc2)c1=N ?
RecA intein inh: inactive; RmlCD inh 1536: 32.2*

What do the screens show for `COc1c(C)cc(Br)cc1C(=O)Nc1ccccc1N1CCN(C(=O)c2ccccc2)CC1`?
RecA intein inh: 11.5; RmlCD inh 1536: -11.1

High-throughput results: PubChem, several laboratories
